Source: PubChem (The Scripps Research Institute Molecular Screening Center)
Shown are actives, neighbours in structure and some others; about 3.5% of the full set was active somewhere.
GPR151 ag = activates the human receptor GPR151; PathHunter beta-arrestin GPR151 cells, luminescence; activation, % at 11.2 µM; AID 1508602; actives 1% (n = 650,000); Q8TDV0; in the data active = activation above about 4.9%;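 also: 0% = median of compound wells and 100% = cells with positive control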
FBW7 act = activators of human E3 ligase FBW7 | normalized activity (activation), % at 26.1 µM | actives 0.13% (n = 650,000) | AID 1259310 | AlphaScreen FBW7–phospho-cyclin E peptide binding, activator screen | Q969H0; in the data active = normalized activity above about 1.9%;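 also: purified mutant Fbw7 with reduced substrate affinity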
TEAD-YAP block = TEAD-YAP interaction inhibition; AID 1259422; inhibition, % at 9.12 µM; HEK-TIYL cells, TEAD-Gal4/YAP UAS-luciferase luminescence; actives 1.4% (n = 640,000); in the data active = inhibition above about 32%;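 also: 0% = median of test compound wells and 100% = reference inhibitor wells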
MITF primary = blocks human microphthalmia-associated transcription factor; actives 0.91% (n = 650,000); O75030; inhibition, % at 2.6 µM; AlphaScreen MITF homodimerization, bead proximity signal; in the data active = inhibition above about 50%;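 also: 0% = vehicle wells with protein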
Target sequence (O75030 whole entry, looked up): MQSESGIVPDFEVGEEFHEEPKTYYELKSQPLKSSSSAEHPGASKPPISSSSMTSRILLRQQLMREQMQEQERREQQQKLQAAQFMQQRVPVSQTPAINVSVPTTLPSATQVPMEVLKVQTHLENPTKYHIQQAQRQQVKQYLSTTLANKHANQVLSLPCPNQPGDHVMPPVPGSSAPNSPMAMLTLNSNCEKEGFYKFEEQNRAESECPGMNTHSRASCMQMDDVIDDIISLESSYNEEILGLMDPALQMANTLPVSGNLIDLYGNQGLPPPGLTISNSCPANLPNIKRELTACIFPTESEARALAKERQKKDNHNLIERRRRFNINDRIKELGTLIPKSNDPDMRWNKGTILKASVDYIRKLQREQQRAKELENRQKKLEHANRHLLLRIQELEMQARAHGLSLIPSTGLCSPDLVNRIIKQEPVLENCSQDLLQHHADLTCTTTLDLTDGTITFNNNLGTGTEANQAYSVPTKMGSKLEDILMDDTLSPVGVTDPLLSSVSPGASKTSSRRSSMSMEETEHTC
GPR151 conf act = human GPR151 activation, confirmation screen; shares compounds with GPR151 ag; activation, % at 11.2 µM; 6,700 tested, under 10 active; GPR151 PathHunter beta-arrestin cells, luminescence, 90 min; % of EA-reagent control over plate median;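 active = mean percent activation across replicates above the confirmation screen cutoff of 4.91%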
GPR119 ag = activates human GPR119 in a GPR151 counter-screen | shares compounds with GPR151 ag | GPR119 PathHunter beta-arrestin cells, luminescence, 90 min; 0 = compound-well median, 100 = enzyme-acceptor control | activation, % at 11.2 µM | AID 1508611 | actives 0.3% (n = 6,700);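 active = mean percent activation in the counterscreen above 29.09%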;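 also: counterscreen on off-target GPR119 to flag nonselective hits from the GPR151 activator screen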
* = called active by the depositor; / = no result shown; ! = not active in a repeat.

SMILES	GPR151 ag	FBW7 act	TEAD-YAP block	MITF primary	GPR151 conf act	GPR119 ag
Cc1ccc(C(C)C)c(OCC(N)=O)c1	-0.9	0.1	2.9	11.5	/	/
CCC(=O)C1=C(c2ccc(C(C)(C)C)cc2)N(C(=O)CC)n2cnnc2S1	6.4*	-0.1	66.8*	7.0	0.9	-3.1
O=[N+]([O-])c1ccc(C2N(c3ccccc3)CCN2c2ccccc2)s1	4.9*	-0.2	7.0	11.5	-0.5	-2.0
CC(NC(=O)c1nn2c(C(F)(F)F)cc(-c3cccs3)nc2c1Br)c1ccccc1 (centres undefined)	1.3	-0.2	-6.0	7.0	/	/
CCOc1ccccc1N(CC(=O)Nc1ccccc1OC)S(C)(=O)=O	8.9*	0.0	-2.9	-0.3	-0.4	-9.2
CCOc1ccc(OC(=O)c2ccc(C(=O)Oc3ccc(OCC)cc3)nc2)cc1	-1.1	0.0	-5.7	-11.7	/	/
C=CCOC(=O)C1=C(C)NC(=S)NC1c1ccccc1OCC (centres undefined)	-1.3	-0.1	0.7	3.2	/	/
COc1ccc(Cl)cc1C(=O)NC1C2CC3CC(C2)CC1C3 (centres undefined)	5.0*	0.1	7.8	8.3	0.6	1.4
CCCCOC(=O)C1=C(C)NC(=O)NC1c1cc2c(cc1Br)OCO2 (centres undefined)	5.1*	-0.1	8.8	-5.9	1.3	9.1
O=C(Cn1nc(-c2cccc(Cl)c2)ccc1=O)Nc1ccc(Br)cc1	1.4	-0.1	-4.0	-3.7	/	/
Cc1ccc(CN2CCN(S(=O)(=O)c3ccc(C)cc3)CC2)cc1	0.5	0.1	1.1	-5.8	/	/
CCCCC[C@H](O)/C=C/[C@@H]1[C@@H](C/C=C\CCCC(=O)NCCO)[C@@H](O)C[C@H]1O	-0.3	/	/	-5.1	/	/
CCOc1ccccc1/C=N/Nc1ncnc2nc[nH]c12	0.9	-0.2	7.5	-2.0	/	/
CCOc1ccc(-c2cn3c(CC(=O)N4CCCCC4CC)csc3n2)cc1 (centres undefined)	0.3	0.1	-8.8	10.8	/	/
O=C(Cn1ncc2c(Cl)cccc21)NCc1cccc(Br)c1	6.5*	-0.1	-8.6	0.4	0.1	-0.4
O=C(CN1CCc2nc(N3CCCC3)[nH]c(=O)c2C1)N1CCCCCC1	0.9	-0.1	0.3	-0.3	/	/
CCn1c(=NC(=O)c2ccco2)sc2cccc(F)c21	0.7	0.0	-36.2	4.9	/	/
COc1ccc(CN2CCN(Cc3cccs3)C(CCO)C2)c(O)c1 (centres undefined)	5.1*	-0.1	-14.3	-5.1	-0.5	-7.8
Cc1cccc(CNCCC2CCC(=O)N2Cc2cccs2)c1 (centres undefined)	-0.9	0.1	3.1	1.4	/	/
COc1ccc(C(=O)NNC(=O)CSc2ncn[nH]2)cc1	11.4*	-0.1	2.1	15.2	0.0	-2.1
CC1=C(C(=O)OC2CCCCCCC2)C(c2ccccc2[N+](=O)[O-])CC(=O)N1 (centres undefined)	5.3*	0.0	-1.4	4.5	0.5	13.8
O=C1CCCC2=C1C(c1ccc(Cl)cc1)NC(=S)N2 (centres undefined)	2.4	-0.1	17.1	5.8	/	/
COc1cc(-c2nc(Nc3ccc(OCc4ccccc4)cc3)c3ccccc3n2)cc(OC)c1OC	-0.2	0.1	9.8	4.7	/	/
Cn1c(=O)c2ncn(CC(=O)Nc3ccc(C(=O)O)cc3)c2n(C)c1=O	5.2*	0.1	-3.7	1.2	-0.2	3.5
CN1CCSc2ccc(C(=O)NC3CCCC3)cc21	-0.9	-0.1	-48.9	-0.1	/	/
SMILES	GPR151 ag	FBW7 act	TEAD-YAP block	MITF primary	GPR151 conf act	GPR119 ag
CCCNc1nc(Nc2nccc3ccccc23)ncc1C	5.1*	0.2	39.2*	0.2	0.3	-1.3
CCCCC1=CC2=C(c3ccco3)C(=O)C(C)(OC(=O)c3ccc(Cl)nc3)C(=O)C2=CO1 (centres undefined)	6.5*	-0.3	/	-7.0	-0.3	-16.1
Clc1cc2c(cc1-c1nc(-c3ccccc3)c(-c3ccccc3)[nH]1)OCO2	6.6*	0.1	-1.0	46.7	2.5	19.7
CCN(CC)c1ccc(C(=O)NCCc2ccccc2)cc1	7.0*	0.1	-46.9	5.8	0.3	7.4
CN(C(=O)c1coc(=O)c2ccccc12)c1ccccc1F	0.0	0.0	10.1	-2.3	/	/
O=C(NCCCN1CCOCC1)c1ccc([N+](=O)[O-])o1	-1.1	0.1	9.6	14.3	/	/
O=S(=O)(Nc1ccc(F)cc1)c1ccccc1F	0.5	0.1	-7.5	-5.6	/	/
O=C(CSCc1c(Cl)cccc1Cl)N1CCCCC1	6.1*	-0.2	1.1	6.3	0.4	-0.3
CC(C)(O)c1ccccc1CC[C@@H](SCC1(CC(=O)O)CC1)c1cccc(/C=C/c2ccc3ccc(Cl)cc3n2)c1	6.7*!	0.3	-8.1	3.6	-0.2	1.1
CC(=O)c1cccc(Nc2nc(-c3cc4ccccc4oc3=O)cs2)c1	0.0	-0.1	-5.0	-0.5	/	/
COc1ccc(C)cc1NS(=O)(=O)c1ccc([N+](=O)[O-])cc1	-1.7	0.2	-8.6	30.7	/	/
CC(C)/C(=N\NC(N)=S)c1ccccc1	6.5*	-0.2	6.0	10.3	0.2	3.5
O=C1NC2(CCCCC2)C(=O)N1Cc1ccccc1C(F)(F)F	3.1	0.1	-3.1	8.8	/	/
Cc1ncc2c(c1CNC(=O)Cc1cccs1)CCN(C(=O)CCC1CCCC1)C2	-0.4	0.4	-7.9	9.2	/	/
CCOc1ccc(S(=O)(=O)NCCc2csc3nc(-c4ccc(C)cc4)nn23)cc1	-0.1	-0.1	6.7	-12.6	/	/
O=[N+]([O-])c1ccccc1/C=C/CN1CCN(CCOCCO)CC1	5.4*	-0.3	5.2	49.1	0.1	4.5
O=C(c1ccccc1F)N1CCN(Cc2ccccc2Cl)CC1	-0.7	0.0	-8.6	48.2	/	/
Cc1ccc(C(=O)CSc2nc(N)cc(=O)[nH]2)cc1C	5.9*	0.0	-5.9	-10.3	0.7	3.0
O/N=C/c1ccc(OCc2ccccc2Cl)cc1	-0.9	0.1	-51.1	3.0	/	/
COc1ccc(CNC(=O)c2c(Cl)cccc2Cl)cc1	5.7*	0.5	-2.0	-3.1	0.6	10.2
CCOC(=O)c1oc2ccccc2c1NC(=O)C1COc2ccccc2O1 (centres undefined)	5.5*	0.1	10.4	-0.1	-0.1	3.5
Nc1ccc(-c2nc3ccccc3s2)c(Cl)c1	0.3	0.1	-0.7	-2.0	/	/
COc1cccc(CN2CCN(Cc3cn(C)nc3C)CC2CCO)c1 (centres undefined)	5.8*	0.1	7.2	9.0	-0.6	-14.2
CC(=O)NS(=O)(=O)c1ccc(NC(=O)COc2ccc([N+](=O)[O-])cc2)cc1	6.1*	0.2	13.6	0.2	-0.1	0.9
